This is a sample that favours compounds with a hit; in the whole collection about 4.5% have one here.
aSyn UTR inh = 5' untranslated region of α-synuclein, MLPCN primary screen. 0.82% of 300,000 active. alpha-synuclein 5'UTR reporter, inhibitor activity. inhibition, % (tested at 7.5 µM). AID 1813; in the data active = inhibition above about 60%;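 note: H4 neuroglioblastoma cells stably carrying SNCA 5'UTR luciferase fusion; 0% = DMSO wells and 100% = positive control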
Jurkat NFkB inh = inhibitors of the PMA/ionomycin-induced NF-kB reporter in Jurkat cells. inhibition, % at 4 µM. 0.53% of 330,000 active. PMA/ionomycin-induced NF-kB luciferase reporter, luminescence; in the data active = inhibition above about 50%
697 NFkB inh = lowers PMA/ionomycin-induced NF-kB signal in 697 B cells; 697 B-cell NF-kB luciferase reporter, 16 h; inhibition, % at 4 µM; 0.33% of 330,000 active; in the data active = inhibition above about 35%
Mdm2 MdmX PPI = inhibitors of human Mdm2/MdmX interaction. O15151+Q00987. SaOS-2 split-luciferase Mdm2/MdmX complementation, luminescence. inhibition, % at 8 µM. 3% of 330,000 active;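 active = inhibition of at least 50% at 8 µM in the primary screen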
CSC inhib = blocks cancer stem cells; cancer stem cell-like cells viability, luminescence; inhibition, % at 7.5 µM; 1.1% of 300,000 active; in the data active = inhibition above about 75%; tested in HMLE shEcad cells
Gli-Sufu block = antagonists of Gli-Sufu signaling. Sufu-KO-LIGHT fibroblasts, Gli luciferase reporter luminescence. inhibition, % at 5 µM. 0.74% of 340,000 active;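 active = inhibition above about 55%, limit read from the data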;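 note: 0% = DMSO-treated cells and 100% = wells with medium but no cells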
The depositor's hits bear a star; ? = inconclusive; . = not tested or not shown.

SMILES	aSyn UTR inh	Jurkat NFkB inh	697 NFkB inh	Mdm2 MdmX PPI	CSC inhib	Gli-Sufu block
CCCCCCn1c(=O)[nH]c2nc3cc(N)ccc3nc2c1=O	-44	.	.	.	82*	18
CCN(CC)C(=O)c1[nH]cnc1C(=O)NCC(=O)OCc1ccccc1	3	-16	13	10	-6	4
O=C(N/N=C/c1cn(Cc2ccccc2)c2ccccc12)c1cc(O)cc(O)c1	62*	7	8	9	27	-10
Cc1ccc(CNc2cnn(C34CC5CC(CC(C5)C3)C4)c(=O)c2Cl)cc1	2	-10	-30	30	78*	9
O=C(NC(NC(=S)Nc1cccc(C(=O)O)c1)C(Cl)(Cl)Cl)OCc1ccccc1 (stereo not drawn)	-19	13	15	13	-9	2
COc1ccc(-c2nn(-c3ccccc3)cc2C(=O)N(C)CC(=O)Nc2cccc(F)c2)cc1	.	-18	10	10	80*	.
Cc1ccccc1NCN1C(=O)C2CCC(C)(C1=O)C2(C)C (stereo not drawn)	-9	5	18	6	-3	-13
COc1ccc(C(=O)NCCCNC(=O)c2cnccn2)cc1	-13	18	4	4	-10	-11
CCOc1cc(S(=O)(=O)NCCc2ccc(OC)c(OC)c2)c(OCC)cc1-n1cnnn1	-3	-4	-3	-2	-18	-2
CCCSc1nc2sc3c(c2c(=O)n1CC)CC(C)(C)OC3	16	-1	-10	17	21	-14
COc1cc(-c2noc(C)c2C#Cc2nccn2C)cc(OC)c1OC	-8	13	-14	48	39	10
O=c1c(/C=N/OCc2ccc(Cl)cc2Cl)c[nH]n1-c1cccc(Cl)n1	-1	-7	1	13	94*	3
COc1ccc(-c2sc3ccc(OC)cc3c2C#CCCO)cc1	-15	-15	-28	11	99*	-16
CCC1=NN(C(=O)c2ccc(Cl)cc2)C(O)(c2ccc(C)cc2)C1 (stereo not drawn)	16	8	5	32	99*	-21
CN(CC(=O)Nc1ccc(Cl)c(C(F)(F)F)c1)C(=O)CCCNC(=O)c1ccc(Cl)cc1	.	-8	-21	15	26	-10
O=C(c1ccc(Cl)c(F)c1F)N1CCCC1	13	15	10	8	-4	-1
OC(CNCCc1ccc(C(F)(F)F)cc1)COc1cccc2ccccc12 (stereo not drawn)	8	-2	19	42	96*	17
Cc1ccc(S(=O)(=O)Nc2ccc(-c3csc(-c4ccccc4)n3)cc2)cc1	-8	4	-3	45	112*	2
COc1ccc(-c2nn3c(-c4ccccc4)nnc3s2)cc1	-16	8	-3	19	25	-24
CCn1c(SCC(=O)NCc2ccc3c(c2)OCO3)nnc1-c1c[nH]c2ccccc12	-2	-11	5	12	-7	-3
Cc1ccc2nc(-c3cccc(NS(C)(=O)=O)c3)cc(-c3ccccc3)c2c1	14	-1	6	31	115*	-6
COc1ccccc1NCc1ccc([N+](=O)[O-])s1	-26	9	-32	-38	7	-5
COc1ccc(-c2csc(-c3ccc(O)cc3)n2)cc1	-215	14	-154	-26	90*	-64
CC(C)(C)NC(=O)COc1coc(CN2CCN(C(=O)c3ccco3)CC2)cc1=O	0	15	16	0	-4	-6
CC1CCN(c2ccc([N+](=O)[O-])cc2C(=O)O)CC1	21	-5	1	4	9	-5
SMILES	aSyn UTR inh	Jurkat NFkB inh	697 NFkB inh	Mdm2 MdmX PPI	CSC inhib	Gli-Sufu block
O=C(Nc1ccc2c(c1)OCCO2)c1ccccn1	88*	-70	-73	9	32	-48
Nc1c(C(=O)N2CCOCC2)sc2nc3c(cc12)CCCC3	76*	-15	1	-13	12	5
Cc1cc(Nc2nc(Cl)c(Cl)cc2Cl)n(-c2ccccc2)n1	-6	8	-11	34	99*	-15
O=C(c1ccccc1)N1CCSc2sccc2C1=O	97*	.	.	.	.	-44
Cc1cc(C)cc(NS(=O)(=O)c2ccc3c(c2)c(=O)n(C)c(=O)n3C)c1	?	-11	20	39	102*	7
CS(=O)(=O)c1sc2nc(-c3cccs3)cc(-c3ccccc3)c2c1N	23	5	-8	-28	99*	-1
CC(C)CC(c1nnnn1CC1CCCO1)N1CCN(c2cccc(Cl)c2)CC1 (stereo not drawn)	17	20	-6	2	65	0
Cc1ccc(C(=O)NNc2cc(N3CCCC3)nc(N3CCCC3)n2)cc1	74*	-3	-22	-2	7	12
Cc1cc(Br)c(Cl)cc1NC(=O)CN1C(=O)C2C3CC(c4ccccc4)C(C3)C2C1=O (stereo not drawn)	16	31	21	17	80*	2
CCOC(=O)c1ccc(N2CN(CC)CNC2=S)cc1	64*	-4	-16	-1	-7	8
CSc1nc2sc3c(c2c(=O)n1CC(C)C)CC(C)(C)OC3	-16	-4	-33	-5	75*	-4
CCCCCCSc1cccc(-c2nc3ccc(Cl)cn3c2NCCCC)c1	.	.	.	.	.	-3
CCCc1nc2ccccc2c(C(=O)OCC(=O)N2CCc3ccccc32)c1CC	12	-13	-5	10	83*	-9
CC1=NOC(=O)/C1=C\c1ccc(-c2ccc(Br)cc2C(=O)O)o1	-19	-11	1	15	-28	4
CN(C(=O)c1cc(S(=O)(=O)N2CCOCC2)cs1)c1ccccc1	-3	5	23	-24	-12	-3
Cc1sc2c(c1C)c(=O)n(-c1cccc(C(F)(F)F)c1)c(=O)n2CC(=O)NCc1ccco1	10	4	-25	7	-11	5
Cc1cccc2c(N=Nc3ccccc3)c(O)[nH]c12	-112	-122	-190	-55	-5	-77
Cc1cccc(C(=O)Nc2cccc(C(=O)Nc3cc(C)ccn3)c2)c1	-20	-20	-23	0	-3	-11
Cc1cc(C)c2cc(C#N)c(N3CCCN(C(=S)NCCCN(C)C)CC3)nc2c1	96*	-2	-5	33	31	14
c1ccc2c(c1)CCN(c1ncnc3nc[nH]c13)C2	15	5	14	39	-9	-6
CCc1nc(N2CCN(Cc3ccc4c(c3)OCO4)CC2)c2oc3ccccc3c2n1	-27	17	13	30	81*	4
O=C1COC(c2ccccc2)C2CCCCN12 (stereo not drawn)	-11	9	-11	2	-1	-3
Cc1nn(Cc2ccc([N+](=O)[O-])cc2)c(=O)n1-c1ccccc1	14	-2	7	-2	6	-4
COc1ccc(CNC(=O)c2ccc(Cl)c(S(=O)(=O)N3CCOCC3)c2)cc1OC	.	22	-16	20	-12	20
COc1cccc2c1C(=O)c1c(O)c3c(c(O)c1C2=O)C[C@@](O)(C(=O)CO)C[C@@H]3OC1CC(N)C(O)C(C)O1 (stereo partly drawn)	.	.	.	.	.	91*
Cc1cccc(N2CCN(C(=O)CN3CCOc4ccccc43)CC2C)c1 (stereo not drawn)	-8	12	1	-26	-6	31

Screening data: PubChem, several laboratories
